High-throughput results deposited in PubChem by several laboratories.
FBA Mtb inh: Mtb fructose-bisphosphate aldolase inhibition. purified M. tuberculosis FBA, fluorescence read-out. 360,000 tested, 2.3% active. AID 588726. inhibition, % at 1 µM; in the data active = inhibition above about 27%;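 also: 0% = vehicle and 100% = reference inhibitor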
Yp Topo-I inh: inhibitors of Yersinia pestis topoisomerase I | 360,000 tested, 0.064% active | Y. pestis Topo-I cleavage product accumulation, plate reader | activity, % at 10 µM; in the data active = activity above about 50%, passing the limit was not always enough
PrPC TRFRET: cell surface PrPC inhibition, primary TR-FRET screen; 370,000 tested, 0.43% active; TR-FRET read-out; inhibition, % at 13.8 µM; AID 720596; in the data active = inhibition above about 24%; also: 0% = median of the test wells and 100% = reference compound wells
TcdB GH inh: blocks C. difficile toxin B glycohydrolase activity; TcdB glycohydrolase enzymatic assay, plate reader; 350,000 tested, 0.24% active; P18177; inhibition, % at 9.99 µM; AID 652162; in the data active = inhibition above about 10%
GDH-TPI inh: GDH-TPI coupled enzyme inhibition counter-screen; GDH-TPI coupled enzyme counterscreen, NADH absorbance; 360,000 tested, 1.2% active; inhibition, % at 4.8 µM; in the data active = inhibition above about 30%;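 also: 0% = DMSO wells and 100% = wells lacking the enzyme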
Starred values were filed as active, the others as inactive. This is a sample that favours compounds with a hit; in the whole collection about 3.2% have one here.

COc1cc(C=O)ccc1O was read as FBA Mtb inh -1.0, Yp Topo-I inh 1.7, PrPC TRFRET -2.2, TcdB GH inh 1.0 and GDH-TPI inh 57.7*.
For CCCc1cc(=O)oc2cc(C)cc(OCc3nn[nH]n3)c12 the results were FBA Mtb inh 128.3*, Yp Topo-I inh -0.1, PrPC TRFRET 7.0 and GDH-TPI inh 9.4.
CN1c2ccccc2C(O)=C(C(=S)Nc2ccc(Cl)cc2)S1(=O)=O was read as FBA Mtb inh 1.3, Yp Topo-I inh 17.5, PrPC TRFRET 0.7 and GDH-TPI inh 47.7*.
Screening CCCCCCCCCCCCCCCC[n+]1ccc(/C=N/O)cc1 returned FBA Mtb inh -2.9, Yp Topo-I inh 9.0, PrPC TRFRET 30.5*, TcdB GH inh 0.6 and GDH-TPI inh -4.5.
Screening COc1ccc(-c2cn(CC[C@H]3CC[C@H](NC(=O)CCN4CCCCC4)[C@@H](CO)O3)nn2)cc1 returned TcdB GH inh -0.6.
COC(=O)c1cccc(Cn2c(Cl)c(/C=N/NC(=O)c3ccco3)sc2=O)c1 was read as FBA Mtb inh -1.6, Yp Topo-I inh 4.6, PrPC TRFRET -14.7, TcdB GH inh 2.0 and GDH-TPI inh 35.4*.
Screening CCN(CC)c1ccc(O)c(C=Nc2ccc(C)c(C)c2)c1 returned FBA Mtb inh -3.2, Yp Topo-I inh 10.2, PrPC TRFRET -1.3, TcdB GH inh 0.4 and GDH-TPI inh 25.8.
C1=C(c2ccc(-c3ccccc3)cc2)Nc2ncnn2C1c1ccco1 (stereo unspecified) was read as FBA Mtb inh 13.1, Yp Topo-I inh -5.3, PrPC TRFRET -4.6 and GDH-TPI inh 9.2.
COc1ccc2sc(-c3ccc(S(C)(=O)=O)cc3)c(C(=O)NCCCN3CCCC3=O)c2c1 was read as FBA Mtb inh 5.2, Yp Topo-I inh 0.7, PrPC TRFRET -20.7, TcdB GH inh 1.7 and GDH-TPI inh 31.8*.
`O=C(N[C@H]1CC[C@@H](CCNS(=O)(=O)c2ccccc2Cl)O[C@H]1CO)c1ccc(F)cc1` gave TcdB GH inh -0.7.
Screening Cc1cc2oc(=O)cc(CN(C)Cc3ccccc3)c2cc1C(C)C returned FBA Mtb inh 3.1, Yp Topo-I inh 64.5*, PrPC TRFRET 3.2, TcdB GH inh 0.9 and GDH-TPI inh 4.6.
For CC(c1ccco1)N(C(=O)c1ccccc1NS(=O)(=O)c1ccc(Cl)c([N+](=O)[O-])c1)c1ccccn1 (stereo unspecified) the results were FBA Mtb inh 2.8, Yp Topo-I inh -3.6, PrPC TRFRET -8.0, TcdB GH inh -0.3 and GDH-TPI inh 32.1*.
Screening CCOCCCNC(=O)/C(C#N)=C/c1cc(Br)c(O)c(Br)c1 returned FBA Mtb inh 2.5, Yp Topo-I inh -1.3 and GDH-TPI inh 44.2*.
`Cc1ccc(/C=C(/C#N)C(=O)NC(=O)Oc2ccccc2)cc1` gave FBA Mtb inh 1.9, Yp Topo-I inh 3.9, PrPC TRFRET 5.8, TcdB GH inh 1.1 and GDH-TPI inh 27.8.
`N#C/C(=C(/O)CCl)c1nc2ccccc2[nH]1` gave FBA Mtb inh 3.3, Yp Topo-I inh 0.1, PrPC TRFRET 26.8*, TcdB GH inh 3.7 and GDH-TPI inh 6.8.
`CN(C)CCCNC(=O)C[C@H]1CC[C@@H](NC(=O)c2ccccc2F)[C@H](CO)O1` gave TcdB GH inh 0.0.
COCC(=O)N(C)C[C@@H]1Oc2ncc(-c3ccccc3OC)cc2C(=O)N([C@H](C)CO)C[C@@H]1C was read as TcdB GH inh -3.3.
Screening C[C@H](CO)N1C[C@H](C)[C@H](CN(C)C(=O)C2CCOCC2)Oc2ncc(C#CC(C)(C)O)cc2C1=O returned TcdB GH inh -0.4.
O=C1C=C(c2cc3ccccc3s2)CCC1 was read as FBA Mtb inh 7.6, Yp Topo-I inh -4.2, PrPC TRFRET -12.8 and GDH-TPI inh 34.5*.
Screening CO[C@@H](CN(C)Cc1cc(F)ccc1F)[C@H](C)CN(C(=O)Nc1ccc(F)cc1)[C@H](C)CO returned TcdB GH inh -0.1.
For CCNC(=O)C[C@H]1CC[C@H]2[C@@H](COC[C@@H](O)CN2C(=O)C2CCCC2)O1 the results were TcdB GH inh 0.6.
`C[C@H](CO)N1C[C@H](C)[C@H](CN(C)C(=O)NC2CCCCC2)Oc2ncc(C#CCN(C)C)cc2C1=O` gave TcdB GH inh -0.8.
For Cn1ccsc1=NC(=O)c1ccc(Cl)cc1 the results were FBA Mtb inh 4.3, Yp Topo-I inh 2.4, PrPC TRFRET -1.9, TcdB GH inh 1.1 and GDH-TPI inh 18.3.
Screening CCOC(=O)C(=CNc1ncccc1C)C(=O)OCC returned FBA Mtb inh -0.6, Yp Topo-I inh 2.1, PrPC TRFRET -1.4 and GDH-TPI inh 38.0*.
Cc1c(C)c2ccc(O)c(CN3CCCC3)c2oc1=O was read as FBA Mtb inh active, Yp Topo-I inh -10.3, PrPC TRFRET 2.8, TcdB GH inh -4.5 and GDH-TPI inh 12.4.
COc1ccc([C@H]2CC(=O)C=C(c3cc4ccccc4s3)C2)cc1OC was read as FBA Mtb inh 0.4, Yp Topo-I inh 4.9, PrPC TRFRET 1.7, TcdB GH inh 0.6 and GDH-TPI inh 32.6*.
For CN(C)CCNc1cccc2sc3ccc(O)cc3c(=O)c12 the results were FBA Mtb inh -9.9, PrPC TRFRET -37.2 and TcdB GH inh 39.0*.
`COc1ccc(Oc2ccc(N/C=C3\CCCC3=O)cc2)cc1` gave FBA Mtb inh -2.7, Yp Topo-I inh 19.0, PrPC TRFRET -3.0 and GDH-TPI inh 39.5*.
For CCC(=O)Oc1ccc2c(C)c(Cl)c(=O)oc2c1 the results were FBA Mtb inh active, Yp Topo-I inh 9.0, PrPC TRFRET 3.5 and GDH-TPI inh 4.4.
`C[C@@H]1CN([C@@H](C)CO)C(=O)c2cccc(NS(=O)(=O)c3ccccc3)c2O[C@@H]1CN(C)CC1CCCCC1` gave TcdB GH inh -0.1.
`CN1CCc2c(C#N)c(N3CCCCC3)nc(NCc3ccccc3)c2C1` gave FBA Mtb inh 4.7, Yp Topo-I inh -1.1, PrPC TRFRET -11.4 and GDH-TPI inh 8.1.
Screening O=C(O)CCN(CCC(=O)O)c1ccccc1 returned FBA Mtb inh 2.5, Yp Topo-I inh 6.9, PrPC TRFRET -3.5 and GDH-TPI inh 0.6.
